Assay results from PubChem BioAssay AID463212 (Sanford-Burnham Center for Chemical Genomics, 2010).
In all, about 330,000 compounds went through this assay and about 4,400 (1.3%) were called active. For the sample, actives were picked, then their nearest neighbours and some compounds at random. A number with no mark means an inactive call.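 The calls were made as follows: active = growth inhibition of the mutant yeast at or above 50%; inactive = the rest.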

Assay: growth inhibitors of tim23-1 mutant yeast, primary screen, luminescence, uHTS (AID 463212);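 also: temperature-sensitive mutant grown at 25 °C; plate controls were DMSO-treated mutant yeast for no effect and medium wells lacking yeast for full effect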
Conditions: S. cerevisiae tim23-1 growth, BacTiter-Glo luminescence, 24 h; at 20 µM; hits give high values

Row | Structure (SMILES) | inhibition
1 | COc1ccccc1C(=O)NC(=O)COC(=O)c1ccco1 | 1.32%
2 | COc1ccc(/C(N)=N/OC(=O)Cc2ccccc2)cc1 | 21.8%
3 | COc1cc(NS(=O)(=O)c2ccc(N/C=C(\C=O)c3nc4cc(Cl)ccc4o3)cc2)nc(OC)n1 | 15.4%
4 | COc1cc(/C=N/NC(=O)CNC(=O)c2ccncc2)ccc1OC(C)=O | -0.262%
5 | COc1ccc(C2/C(=C(/O)c3ccccc3)C(=O)C(=O)N2C)c(OC)c1 (configuration not stated) | 12%
6 | O=C(OCC(=O)N1CCCCCC1)c1cnc(Cl)c(Cl)c1 | 2.9%
7 | COc1ccc(C(=O)C(C)OC(=O)c2cccc(S(=O)(=O)Nc3c(C)n(C)n(-c4ccccc4)c3=O)c2)cc1 (configuration not stated) | 15.2%
8 | CC(C)CCNC(=O)c1ccc2c(Cl)c3c(nc2c1)CCC3 | 43.3%
9 | COc1ccccc1CCCNC(=O)C1CCC(=O)N(CCN2CCOCC2)C1 (configuration not stated) | -0.497%
10 | Fc1ccccc1COc1ccccc1CNCc1ccncc1 | 3.21%
11 | O=C(/C=C/c1ccccc1)N/C(=C/c1ccccc1)C(=O)Nc1ccccc1O | 19.1%
12 | COc1cccc(CN2C(=O)CCC2(C)C(=O)NC2CCCCCC2)c1 (configuration not stated) | -1.86%
13 | COc1cccc2c1CCC(NC(C)=O)C2=O (configuration not stated) | 0.522%
14 | CC1CN(C(=O)c2cc(COc3c(F)cccc3F)on2)CCN1C (configuration not stated) | 8.91%
15 | COC(=O)c1c(NC(=O)CCN2CCOCC2)sc2c1CCCC2 | 26%
16 | Cc1ccc(-c2ccc(/C=N/NC(=O)CN3CCOCC3)o2)cc1[N+](=O)[O-] | 55.9% (active)
17 | COc1cccc(C(=O)Nc2nc3ccc(S(C)(=O)=O)cc3s2)c1 | 23.6%
18 | Cc1ccccc1NC(=S)NNC(=O)c1cccc(Br)c1 | 14.7%
19 | O=C(Nc1nnc(SCc2c(Cl)cccc2Cl)s1)C1CCCO1 (configuration not stated) | 52.3% (active)
20 | O=C1Nc2ccccc2/C1=C/c1ccnc2ccccc12 | 51.2% (active)
21 | CC1(C)C2CCC1(C)C(OC(=O)c1ccc(O)cc1)C2 (configuration not stated) | 70% (active)
22 | Cc1cc(Nc2ccc(Br)cc2)nc2ccccc12 | 55.5% (active)
23 | Cc1ccc(OC(=O)c2c(C)nn(-c3ccccc3)c2C)cc1 | 23%

Row | Structure (SMILES) | inhibition
24 | O=C1CSC(=S)N1c1ccc(O)cc1 | 11.4%
25 | CC1(C)C2CCC1(C)C(OC(=O)CCn1ccnc1)C2 (configuration not stated) | 13.1%
26 | CC(C)(C)c1ccc(C(=O)N2CCC(C(=O)N3CCCCC3)CC2)cc1 | 13.5%
27 | CC(Oc1cccc(NC(=O)c2cccs2)c1)C(=O)c1ccccc1 (configuration not stated) | 34.3%
28 | COc1ccccc1CN1CC(C(=O)NCCc2cn[nH]c2)CCC1=O (configuration not stated) | 11.8%
29 | O=C(COC(=O)CNC(=O)C1CCCCC1)Nc1cccc(F)c1 | 17.5%
30 | CC(=O)Nc1ccc(S(=O)(=O)NC2(C(F)(F)F)C(=O)NC(C)=C2C#N)cc1 (configuration not stated) | 10.8%
31 | CCN(CC(=O)Nc1ccc(OC)cc1)C(=O)CSCc1ccc(C)cc1 | 25%
32 | CCCc1nc2c(c(=O)c3ccccc3n2C)c(=O)n1C1CCCCCC1 | 59.8% (active)
33 | CC(C)Cc1ccc(C(C)C(=N)N)cc1 (configuration not stated) | 3.35%
34 | CCOC(=O)c1cc2c(=O)n3ccccc3nc2n(CC(C)C)c1=NC(=O)c1c(-c2c(F)cccc2Cl)noc1C | 28.6%
35 | Cc1cccc(Oc2c([N+](=O)[O-])c(=O)n(C)c3ccccc23)c1 | 56% (active)
36 | Oc1c(Cl)cc(Cl)c(Cl)c1Cc1c(O)c(Cl)cc(Cl)c1Cl | 94.9% (active)
37 | Cc1ccc(S(=O)(=O)N2CC(O)C[C@H]2C(=O)OCC(=O)Nc2ccc(N3CCOCC3)cc2)cc1C (some centres not stated) | 4.11%
38 | COc1ccc(S(=O)(=O)N2CCOCC2)cc1NC(=O)CSc1cc(C)ccc1C | 7.5%
39 | CC(C)c1ccc(NC(=S)NC2CC3C=CC2C3)cc1 (configuration not stated) | 50.9% (active)
40 | COc1ccc(-c2cn[nH]c2-c2ccc(OC)cc2)cc1 | 47.7%
41 | CC(OC(=O)c1ccc([N+](=O)[O-])cc1)C(=O)NCC1CCCCC1 (configuration not stated) | 3.5%
42 | COc1ccc(/C=N/N(C)C2=NS(=O)(=O)c3ccccc32)cc1OC | 1.27%
43 | CC(C)(C)C(=O)/C(C#N)=C/c1ccc(O)cc1 | 24%
44 | CCCc1[nH]nc2c1C(c1ccc(OC)c(Cn3nc(C)c(Br)c3C)c1)C(C#N)=C(N)O2 (configuration not stated) | 0.046%
45 | C=CCNC(=O)c1ccc2c3n(nc2c1)-c1ccc(C)cc1CO3 | 57.6% (active)
46 | COc1ccc(NC(=O)Nc2cccc3cccnc23)cc1 | 58.6% (active)

Row | Structure (SMILES) | inhibition
47 | COCCNc1ccc(-c2n[nH]c(=O)c3ccccc23)cc1[N+](=O)[O-] | 1.96%
48 | N#Cc1ccccc1S(=O)(=O)N1CCN(Cc2c(O)ccc3ccccc23)CC1 | 21.3%
49 | COC(=O)c1cc(OCC(=O)NC2CCCc3ccccc32)cc(C(=O)OC)c1 (configuration not stated) | 16.8%
50 | O=C1CSC(=S)N1c1ccc(Cl)c(Cl)c1 | 53.7% (active)
51 | CCC1(CC)NC(=O)N(Cc2nc3ccccc3s2)C1=O | 21.9%
52 | Cc1c(C)c2ccc(OCC(=O)N3CCN(c4cccc(Cl)c4)CC3)cc2oc1=O | -6.57%
53 | O=C1OC(c2ccc(Cl)cc2)=N/C1=C\c1cccnc1 | 40.9%
54 | COc1ccc(OCC(=O)Nc2ccc(NC(=O)c3ccco3)c(C)c2)cc1 | 16.1%
55 | NC(=O)COc1ccc(/C=N/NC(=O)C2CCCN2S(=O)(=O)c2ccc(Cl)cc2)cc1 (configuration not stated) | 4.5%
56 | O=C(OCc1cc2ccccc2[nH]c1=O)c1cccnc1 | -4.57%
57 | CCn1ncc(Br)c1C(=O)Nc1cc(C)ccc1F | 38.3%
58 | Cc1ccc(NC(=O)c2nc[nH]c2C(=O)N2CCCCC2)c(C(=O)c2ccccc2)c1 | 6.29%
59 | Cc1ccc(C(=O)Nc2ccc(NC(=O)c3cccs3)cc2)c(C)c1 | 11.9%
60 | Cc1cc(=O)cc(C)[nH]1 | 9.7%
61 | Cc1ccoc1C(=O)Nc1cccc(Oc2ccccc2)c1 | 77.9% (active)
62 | COC(=O)C(C)NC(=O)COc1ccc2ccccc2c1 (configuration not stated) | 7.67%
63 | CCOc1ccccc1C1NC(=O)NC(C)=C1C(=O)OCc1ccco1 (configuration not stated) | 16%
64 | CCC1=NN(C(=O)Cc2ccc([N+](=O)[O-])cc2)C(O)(c2ccc(Br)cc2)C1 (configuration not stated) | 50% (active)
65 | COC(=O)CNS(=O)(=O)c1ccc(Cc2ccc(S(=O)(=O)NCC(=O)OC)cc2)cc1 | 31.2%
66 | FC(F)(F)c1cccc(NC(=S)Nc2cccc(Cl)c2)c1 | 46.1%
67 | COC(C[C@@H]1O[C@@H]1C(=O)[C@H](C)OCc1ccccc1)OC | -16.7%
68 | CCC(=O)Nc1nc(C)c(C(=O)Nc2cccc(Cl)c2)s1 | 57.9% (active)
69 | O=C(CNC(=O)C1COc2ccccc2O1)N/N=C/c1cc(Br)c(O)c(Br)c1 (configuration not stated) | 12.1%

Row | Structure (SMILES) | inhibition
70 | CC1CCCC(C)N1C(=O)CN1CCN(c2nc(-c3ccc(F)cc3)cs2)CC1 (configuration not stated) | 52.8% (active)
71 | C=C(C)C(=O)O[C@H]1C/C(C)=C\C(=O)/C=C(\C)[C@H](O)[C@@H]2OC(=O)C(=C)[C@@H]21 | 4.97%
72 | COC(=O)c1ccc(/C=C2/C(=O)Oc3ccccc32)cc1 | 34.3%
73 | CC(=O)n1cc([C@@H]2C=C(C(=O)N3CCN(Cc4ccc5c(c4)OCO5)CC3)O[C@H](OCc3ccc(CO)cc3)C2)c2ccccc21 | 5.34%
74 | Cc1ccc(S(=O)(=O)N2CCC(C(=O)OCC(=O)N3CC(=O)Nc4ccccc43)CC2)cc1 | 14.9%
75 | Cc1cc(C(=O)N/N=C\C(Br)=C\c2ccccc2)c(C)o1 | 55.9% (active)
76 | O=C(CNC(=O)OCc1ccccc1)Oc1cc2oc(=O)cc(-c3ccccc3)c2cc1Cl | 54.3% (active)
77 | NS(=O)(=O)c1ccc(CCNS(=O)(=O)c2cccc3cccnc23)cc1 | 11.4%
78 | COc1ccc(N2CCN(C(=O)/C(C#N)=C/c3ccccc3)CC2)cc1 | 40.6%
79 | Cc1cccc(-c2nc3ccc(C(=O)NCCN4CCN(C)CC4)cc3nc2-c2cccc(C)c2)c1 | 25.1%
80 | CCOC(=O)N1CCN(C(=O)c2ccc3nc4cc(Cl)ccc4c(=O)n3c2)CC1 | 10.4%
81 | Cc1ccc(S(=O)(=O)c2c[nH]c3ccc(C)cc3c2=O)cc1 | -5.69%
82 | O=C(Cc1ccccc1)N1N=C(c2ccncc2)CC1(O)C(F)(F)F (configuration not stated) | 9.71%
83 | NS(=O)(=O)c1ccc(CCNC(=O)CNC(=O)Cc2ccccc2)cc1 | 7.58%
84 | CC(=O)N/C(=C/c1ccc(OC(F)F)cc1)C(=O)O | 0.72%
85 | CC[C@@H]1Cc2cc(O)ccc2C2=C1c1ccc(O)cc1C[C@H]2CC | -6.54%
86 | COC(=O)c1ccc(CNC(=O)c2ccc(S(=O)(=O)N3CCCCCC3)cc2)cc1 | 15.9%
87 | CCn1c(CSc2nncn2-c2ccc(OC)cc2)nc2cc(S(=O)(=O)N(C)C)ccc21 | 8.84%
88 | Cc1cc(N2CCOCC2)nc2ccc(NC(=S)N3CCN(Cc4ccccc4)CC3)cc12 | 7.08%
89 | COc1ccc2c(c1)O/C(=C\c1ccccc1O)C2=O | 0.978%
90 | Clc1ncn(CCOc2ccccc2)c1Cl | -4.79%
91 | CC[C@]1(C(=O)OC)[C@H]2C(=O)N(Cc3ccccc3)C(=O)[C@H]2[C@H]2CN=C(SCc3ccccc3)N21 | 37.7%
92 | COc1ccc(-c2cc(C3CCN(c4ncccc4[N+](=O)[O-])CC3)[nH]n2)cc1 | 57.6% (active)
